# Experimental data as given in PubChem BioAssay (EPA / NIEHS).
# The source made the active and inactive calls. Rule for the calls: active = hit-call score of the fitted dose curve at least 0.9, where 1 is the maximum; inactive = score below 0.9.
# Experiments:
# [1] = ATG_PBREM_CIS: Attagene CIS-FACTORIAL HepG2 Assay for human Phenobarbital-responsive Enhancer Module (PBREM) (AID 2282955); conditions: HepG2 PBREM cis-reporter, Attagene multiplexed transcription; actives raise or lower the signal
# In short: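 HepG2 cells transiently transfected with multiple cis-regulated reporter transcription units; endogenous factor activity at the PBREM element measured as reporter mRNA 24 h after dosing, via RT-PCR and capillary electrophoresis of fluorescent fragments; bidirectional fitting versus DMSO.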
# [2] = biological target: Paired box protein Pax-6 (Homo sapiens) (UniProt P26367); assay: ATG_Pax6_CIS: Attagene CIS-FACTORIAL HepG2 Assay for human Paired Box 6 (PAX6) (AID 2282956); conditions: HepG2 CIS-FACTORIAL PAX6 reporter transcription, RNA readout; actives raise or lower the signal
# Chain of Paired box protein Pax-6 (Homo sapiens) (P26367 whole entry, looked up): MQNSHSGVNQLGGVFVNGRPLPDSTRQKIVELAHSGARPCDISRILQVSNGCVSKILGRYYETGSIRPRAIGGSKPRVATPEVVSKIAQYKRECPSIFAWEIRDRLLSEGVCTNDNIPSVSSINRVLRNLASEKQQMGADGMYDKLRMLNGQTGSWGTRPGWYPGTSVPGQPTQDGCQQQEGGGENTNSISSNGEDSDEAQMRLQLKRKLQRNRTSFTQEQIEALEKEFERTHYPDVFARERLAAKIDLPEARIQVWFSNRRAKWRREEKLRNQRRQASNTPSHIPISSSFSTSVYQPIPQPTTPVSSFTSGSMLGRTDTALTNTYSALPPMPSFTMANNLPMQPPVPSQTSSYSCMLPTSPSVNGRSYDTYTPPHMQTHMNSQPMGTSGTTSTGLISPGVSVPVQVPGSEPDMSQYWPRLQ
# In short: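 Read-out is reporter transcript level, measured by RT-PCR with fluorescent primer extension and capillary electrophoresis after 24 h dosing of transfected HepG2 cells. Activity in either direction fitted relative to DMSO control.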
# [3] = ATG_PXRE_CIS: Attagene CIS-FACTORIAL HepG2 Assay for human Pregnane X Receptor Element (PXRE) (AID 2282957); conditions: HepG2 Attagene CIS-FACTORIAL PXRE reporter, mRNA; actives raise or lower the signal
# In short: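 Bidirectional activity, baselined to DMSO, derived from reporter mRNA fluorescence (RT-PCR plus capillary electrophoresis) in HepG2 cells bearing cis-promoter reporter units, 24 h exposure.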
# [4] = ATG_PPRE_CIS: Attagene CIS-FACTORIAL HepG2 Assay for human Peroxisome Proliferator-activated Response Element (PPRE) (AID 2282958); conditions: HepG2 PPRE cis-element reporter, Attagene transcription factor profiling; actives raise or lower the signal
# In short: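 HepG2 cells transiently transfected with multiplexed cis-element reporter units measure endogenous transcription factor activity. After 24 h compound exposure, reporter mRNA is quantified by RT-PCR, 6-FAM labeling, HpaI digestion and capillary electrophoresis; bidirectional fits are made against DMSO baseline.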
# [5] = ATG_RORE_CIS: Attagene CIS-FACTORIAL HepG2 Assay for human RAR-related Orphan Receptor Element (RORE) (AID 2282959); conditions: HepG2 Attagene cis-factorial RORE reporter, mRNA; actives raise or lower the signal
# In short: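 HepG2 cells transiently transfected with multiple cis-element reporter transcription units, exposed to chemical for 24 h. Reporter mRNA quantified by RT-PCR, 6-FAM primer-extension labeling, HpaI digestion and capillary electrophoresis; bidirectional fit versus DMSO baseline.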
# [6] = ATG_Sox_CIS: Attagene CIS-FACTORIAL HepG2 Assay for human SRY-box transcription factor (SOX) (AID 2282960); conditions: HepG2 Attagene cis-factorial SOX reporter, mRNA; actives raise or lower the signal
# In short: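 HepG2 cells transiently transfected with cis-element-driven multiple reporter transcription units, dosed 24 h; reporter mRNA measured by RT-PCR, FAM labelling, HpaI digestion and capillary electrophoresis. Bidirectional fit versus DMSO baseline.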
# [7] = biological target: Transcription factor Sp1 (Homo sapiens) (UniProt P08047); assay: ATG_Sp1_CIS: Attagene CIS-FACTORIAL HepG2 Assay for human Specificity Protein 1 (Sp1) (AID 2282961); conditions: HepG2 Sp1 cis-reporter transcription, actives raise or lower the signal
# Chain of Transcription factor Sp1 (Homo sapiens) (P08047 whole entry, looked up): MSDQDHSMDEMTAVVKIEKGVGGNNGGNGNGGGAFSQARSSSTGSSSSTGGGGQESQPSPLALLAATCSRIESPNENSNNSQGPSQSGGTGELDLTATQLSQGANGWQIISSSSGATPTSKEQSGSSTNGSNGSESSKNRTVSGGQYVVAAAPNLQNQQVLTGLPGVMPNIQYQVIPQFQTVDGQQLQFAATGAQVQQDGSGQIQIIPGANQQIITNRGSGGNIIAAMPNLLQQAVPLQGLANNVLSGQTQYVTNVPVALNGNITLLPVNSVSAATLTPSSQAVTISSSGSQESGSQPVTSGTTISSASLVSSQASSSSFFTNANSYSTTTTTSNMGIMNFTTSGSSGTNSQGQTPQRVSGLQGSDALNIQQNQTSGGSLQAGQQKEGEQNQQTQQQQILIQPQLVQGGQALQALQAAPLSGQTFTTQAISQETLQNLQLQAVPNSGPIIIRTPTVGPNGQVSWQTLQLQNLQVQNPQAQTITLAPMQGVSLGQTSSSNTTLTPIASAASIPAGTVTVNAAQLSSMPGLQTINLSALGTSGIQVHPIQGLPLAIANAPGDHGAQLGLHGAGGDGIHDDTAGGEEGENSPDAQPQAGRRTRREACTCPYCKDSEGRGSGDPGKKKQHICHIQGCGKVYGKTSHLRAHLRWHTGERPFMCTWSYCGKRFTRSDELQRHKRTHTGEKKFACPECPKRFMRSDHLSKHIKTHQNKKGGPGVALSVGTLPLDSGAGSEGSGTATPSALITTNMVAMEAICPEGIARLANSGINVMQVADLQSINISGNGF
# In short: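 HepG2 cells transiently transfected with multiple reporter transcription units driven by cis-regulatory elements; Sp1-responsive reporter mRNA measured 24 h after dosing by RT-PCR and capillary electrophoresis fluorescence, fitted bidirectionally against DMSO baseline.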
# [8] = ATG_SREBP_CIS: Attagene CIS-FACTORIAL HepG2 Assay for human Sterol Regulatory Element Binding (SREBP) (AID 2282962); conditions: HepG2 Attagene cis-factorial SREBP reporter, mRNA; actives raise or lower the signal
# In short: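 Endogenous SREBP activity read as cis-element-driven reporter transcript in transiently transfected HepG2, 24 h post-dosing; quantified via RT-PCR plus capillary electrophoresis of fluorescent fragments. Gain or loss of signal fitted relative to DMSO baseline.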
# [9] = biological target: Signal transducer and activator of transcription 3 (Homo sapiens) (UniProt P40763); assay: ATG_STAT3_CIS: Attagene CIS-FACTORIAL HepG2 Assay for human Signal Transducer and Activator of Transcription 3 (STAT3) (AID 2282963); conditions: HepG2, Attagene cis-factorial STAT3 reporter transcription; actives raise or lower the signal
# Chain of Signal transducer and activator of transcription 3 (Homo sapiens) (P40763 whole entry, looked up): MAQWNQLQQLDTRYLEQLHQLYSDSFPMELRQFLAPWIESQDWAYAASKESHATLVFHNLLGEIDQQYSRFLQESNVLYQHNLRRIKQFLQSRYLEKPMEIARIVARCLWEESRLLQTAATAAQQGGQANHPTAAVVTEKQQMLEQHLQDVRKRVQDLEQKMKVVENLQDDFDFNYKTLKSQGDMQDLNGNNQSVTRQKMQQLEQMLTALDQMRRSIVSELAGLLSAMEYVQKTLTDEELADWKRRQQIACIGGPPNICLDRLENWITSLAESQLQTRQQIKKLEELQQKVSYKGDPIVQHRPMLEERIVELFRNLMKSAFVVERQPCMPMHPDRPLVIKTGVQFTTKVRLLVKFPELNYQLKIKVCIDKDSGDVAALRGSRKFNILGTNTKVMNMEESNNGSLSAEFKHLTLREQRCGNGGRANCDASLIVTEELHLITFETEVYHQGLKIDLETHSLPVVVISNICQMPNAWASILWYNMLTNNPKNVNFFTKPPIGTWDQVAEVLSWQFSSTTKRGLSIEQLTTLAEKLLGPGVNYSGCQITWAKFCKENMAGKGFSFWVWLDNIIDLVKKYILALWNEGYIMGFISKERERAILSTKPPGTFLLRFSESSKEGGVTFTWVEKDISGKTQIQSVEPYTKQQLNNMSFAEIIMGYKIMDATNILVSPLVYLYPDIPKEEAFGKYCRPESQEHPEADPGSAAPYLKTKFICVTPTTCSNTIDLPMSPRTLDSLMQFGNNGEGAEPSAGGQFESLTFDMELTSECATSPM
# In short: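 Uses human liver HepG2 transiently carrying cis-regulated reporter transcription units. Following 24 h dosing, reporter mRNA induction was detected by RT-PCR and capillary electrophoresis, analysed bidirectionally versus DMSO.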
# [10] = ATG_TA_CIS: Attagene CIS-FACTORIAL HepG2 Assay for human TA Basal Promoter (AID 2282964); conditions: HepG2 Attagene CIS-factorial TA basal promoter reporter; actives raise or lower the signal
# In short: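 Fluorescence from labelled RT-PCR reporter fragments, separated by capillary electrophoresis, gives the signal. Cells: HepG2 transiently carrying multiple reporter units, 24 h chemical dosing. Gain or loss relative to DMSO.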
Structure (SMILES),outcome [1],outcome [2],outcome [3],outcome [4],outcome [5],outcome [6],outcome [7],outcome [8],outcome [9],outcome [10],AC50 [2],AC50 [7],AC50 [8],AC50 [1],AC50 [3],AC50 [6],AC50 [4]
CC(C)=CCCC(C)O (stereo not given),inactive,inactive,inactive,inactive,inactive,inactive,inactive,inactive,inactive,inactive,,,,,,,
CC1CCCCC1,inactive,inactive,inactive,inactive,inactive,inactive,inactive,inactive,inactive,inactive,,,,,,,
CCCCCCCCCCCCCC[P+](CCCC)(CCCC)CCCC,inactive,,inactive,inactive,inactive,inactive,,,inactive,inactive,0.81 µM (active),0.969 µM (active),1.24 µM (active),,,,
COCCOCCC[Si](C)(O[Si](C)(C)C)O[Si](C)(C)C,,inactive,,inactive,inactive,,,,inactive,inactive,,9.13 µM (active),6.62 µM (active),8.38 µM (active),0.752 µM (active),8.52 µM (active),
C=CCOC(=O)CC(C)C,inactive,inactive,inactive,inactive,inactive,inactive,inactive,inactive,inactive,inactive,,,,,,,
COc1ccccc1C=O,inactive,inactive,inactive,inactive,inactive,inactive,inactive,inactive,inactive,inactive,,,,,,,
Nc1cc([N+](=O)[O-])cc(Cl)c1O,inactive,inactive,,inactive,inactive,inactive,inactive,inactive,inactive,inactive,,,,,5.15 µM (active),,
CC(C)CCCC(C)CCO (stereo not given),inactive,inactive,inactive,inactive,inactive,inactive,inactive,inactive,inactive,inactive,,,,,,,
NC(O)(C(F)(F)F)C(F)(F)F,inactive,inactive,inactive,inactive,inactive,inactive,inactive,inactive,inactive,inactive,,,,,,,
CSc1ccc(O)cc1C,inactive,inactive,,inactive,inactive,inactive,inactive,inactive,inactive,inactive,,,,,44.3 µM (active),,
CCc1ccc(C)nc1,inactive,inactive,inactive,inactive,inactive,inactive,inactive,inactive,inactive,inactive,,,,,,,
Cc1cc(O)c(C(C)(C)C)cc1C(C)(C)C,inactive,inactive,,inactive,inactive,inactive,,,inactive,inactive,,11.1 µM (active),8.33 µM (active),,2.92 µM (active),,
CCC(Cc1c(I)cc(I)c(N)c1I)C(=O)O (stereo not given),inactive,inactive,,,inactive,,,,inactive,inactive,,88.5 µM (active),24.1 µM (active),,151 µM (active),137 µM (active),39.7 µM (active)
OCCC(O)CO (stereo not given),inactive,inactive,inactive,inactive,inactive,inactive,inactive,inactive,inactive,inactive,,,,,,,
C[Si](C)O[Si](C)C,inactive,inactive,inactive,inactive,inactive,inactive,inactive,inactive,inactive,inactive,,,,,,,
Cc1ccc2c(c1)OCC(=O)CO2,inactive,inactive,,inactive,inactive,inactive,inactive,inactive,inactive,inactive,,,,,77 µM (active),,
CSc1ccc(Cl)cc1,inactive,inactive,inactive,inactive,inactive,inactive,inactive,inactive,inactive,inactive,,,,,,,
Nc1c(Br)cc([N+](=O)[O-])cc1Br,inactive,inactive,,inactive,inactive,inactive,inactive,inactive,inactive,inactive,,,,,26.7 µM (active),,
NC(=O)C(F)(F)C(F)(F)C(F)(F)F,inactive,inactive,inactive,inactive,inactive,inactive,inactive,inactive,inactive,inactive,,,,,,,
NC(=O)C(F)(F)C(F)(F)C(F)(F)C(F)(F)C(F)(F)C(F)(F)C(F)(F)F,inactive,inactive,inactive,inactive,inactive,inactive,inactive,inactive,inactive,inactive,,,,,,,
CCOC(OCC)OCC,inactive,inactive,,inactive,inactive,inactive,inactive,inactive,inactive,inactive,,,,,28 µM (active),,
CCCCCCCC/C=C\CCCCCCCC(=O)OCC(O)CO (stereo not given),inactive,inactive,inactive,inactive,inactive,inactive,inactive,inactive,inactive,inactive,,,,,,,
OCCCCC(F)(F)C(F)(F)C(F)(F)C(F)(F)F,inactive,inactive,inactive,inactive,inactive,inactive,inactive,inactive,inactive,inactive,,,,,,,
N#Cc1ccccc1O,inactive,inactive,inactive,inactive,inactive,inactive,inactive,inactive,inactive,inactive,,,,,,,
